# The supplement of paper PMC6897291
# Where a name gives a salt, the structure may show the parent alone.
# Key:
# U-2932 [1] = assay: growth inhibition by drug alone (1 - RLU/untreated control) (fraction); higher = stronger inhibition; settings: 177Lu-lilotomab satetraxetan 0 ug/ml
# Outline: (§1)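 Growth inhibition was calculated from RealTime-Glo RLU against untreated no-drug wells. Values equal 1 − RLU/mean of 48 untreated no-drug wells per plate, read daily from day 3 after 1 h at 37°C. RIVA and U-2932 cells, with or without 18 h pretreatment by a radiolabelled anti-CD37 antibody conjugate (~600 MBq/mg; 0.5 µg/ml RIVA, 1 µg/ml U-2932), were washed and plated at 3,000 cells/well on compound-printed plates at 10/100 nM (RIVA) or 10/1,000 nM (U-2932).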
# RIVA [2] = assay: as above; settings: 177Lu-lilotomab satetraxetan 0 ug/ml
# Outline: as §1
# U-2932 [3] = assay: growth inhibition by drug plus 177Lu-lilotomab satetraxetan (1 - RLU/untreated control) (fraction); higher = stronger inhibition; settings: 177Lu-lilotomab satetraxetan 1 ug/ml
# Outline: as §1
# RIVA [4] = assay: as above; settings: 177Lu-lilotomab satetraxetan 0.5 ug/ml
# Outline: as §1
SMILES,"growth inhibition by drug alone (U-2932 [1]; 10 nM, time (day): 3)","growth inhibition by drug alone (U-2932 [1]; 10 nM, time (day): 4)","growth inhibition by drug alone (U-2932 [1]; 10 nM, time (day): 5)","growth inhibition by drug alone (U-2932 [1]; 10 nM, time (day): 6)","growth inhibition by drug alone (U-2932 [1]; 1000 nM, time (day): 3)","growth inhibition by drug alone (U-2932 [1]; 1000 nM, time (day): 4)","growth inhibition by drug alone (U-2932 [1]; 1000 nM, time (day): 5)","growth inhibition by drug alone (U-2932 [1]; 1000 nM, time (day): 6)","growth inhibition by drug alone (RIVA [2]; 10 nM, time (day): 3)","growth inhibition by drug alone (RIVA [2]; 10 nM, time (day): 4)","growth inhibition by drug alone (RIVA [2]; 10 nM, time (day): 5)","growth inhibition by drug alone (RIVA [2]; 10 nM, time (day): 6)","growth inhibition by drug alone (RIVA [2]; 100 nM, time (day): 3)","growth inhibition by drug alone (RIVA [2]; 100 nM, time (day): 4)","growth inhibition by drug alone (RIVA [2]; 100 nM, time (day): 5)","growth inhibition by drug alone (RIVA [2]; 100 nM, time (day): 6)","growth inhibition by drug plus 177Lu-lilotomab satetraxetan (U-2932 [3]; 10 nM, time (day): 3)","growth inhibition by drug plus 177Lu-lilotomab satetraxetan (U-2932 [3]; 10 nM, time (day): 4)","growth inhibition by drug plus 177Lu-lilotomab satetraxetan (U-2932 [3]; 10 nM, time (day): 5)","growth inhibition by drug plus 177Lu-lilotomab satetraxetan (U-2932 [3]; 10 nM, time (day): 6)","growth inhibition by drug plus 177Lu-lilotomab satetraxetan (U-2932 [3]; 1000 nM, time (day): 3)","growth inhibition by drug plus 177Lu-lilotomab satetraxetan (U-2932 [3]; 1000 nM, time (day): 4)","growth inhibition by drug plus 177Lu-lilotomab satetraxetan (U-2932 [3]; 1000 nM, time (day): 5)","growth inhibition by drug plus 177Lu-lilotomab satetraxetan (U-2932 [3]; 1000 nM, time (day): 6)","growth inhibition by drug plus 177Lu-lilotomab satetraxetan (RIVA [4]; 10 nM, time (day): 3)","growth inhibition by drug plus 177Lu-lilotomab satetraxetan (RIVA [4]; 10 nM, time (day): 4)","growth inhibition by drug plus 177Lu-lilotomab satetraxetan (RIVA [4]; 10 nM, time (day): 5)","growth inhibition by drug plus 177Lu-lilotomab satetraxetan (RIVA [4]; 10 nM, time (day): 6)","growth inhibition by drug plus 177Lu-lilotomab satetraxetan (RIVA [4]; 100 nM, time (day): 3)","growth inhibition by drug plus 177Lu-lilotomab satetraxetan (RIVA [4]; 100 nM, time (day): 4)","growth inhibition by drug plus 177Lu-lilotomab satetraxetan (RIVA [4]; 100 nM, time (day): 5)","growth inhibition by drug plus 177Lu-lilotomab satetraxetan (RIVA [4]; 100 nM, time (day): 6)"
C#CCN(C)CC1=Cc2ccccc2Oc2ccccc21,0.0712,0.0296,-0.0381,-0.0948,0.056,0.0596,0.000991,0.0366,-0.0236,-0.0211,-0.0438,-0.145,-0.121,-0.0828,-0.112,-0.138,0.0301,0.075,0.128,0.198,0.0289,0.0839,0.129,0.233,0.602,0.618,0.628,0.62,0.573,0.617,0.634,0.63
CC(C)C(=O)Nc1ccc([N+](=O)[O-])c(C(F)(F)F)c1 [Flutamide (Eulexin)],0.147,0.0928,0.0103,-0.0414,0.15,0.123,0.105,0.0519,0.122,0.106,0.0768,-0.0242,-0.044,0.0232,0.0258,-0.0163,0.105,0.202,0.26,0.327,0.175,0.211,0.291,0.385,0.611,0.616,0.649,0.663,0.534,0.562,0.599,0.626
Cc1ccc(-n2nc(C(C)(C)C)cc2NC(=O)Nc2ccc(OCCN3CCOCC3)c3ccccc23)cc1 [BIRB 796 (Doramapimod)],0.238,0.206,0.0293,0.0019,0.274,0.272,0.208,0.2,0.117,0.131,0.0641,-0.0577,-0.00598,0.0829,0.0349,-0.0954,0.173,0.182,0.252,0.301,0.273,0.29,0.32,0.408,0.669,0.691,0.702,0.711,0.407,0.527,0.521,0.528
O=C1CN2Cc3c(ccc(Cl)c3Cl)N=C2N1 [Anagrelide],0.0875,0.0814,0.0131,-0.134,0.102,0.0873,-0.0302,-0.00421,-0.0185,0.0438,-0.0392,-0.302,-0.0533,0.019,0.0156,-0.0326,0.101,0.141,0.208,0.23,0.0939,0.117,0.178,0.243,0.547,0.616,0.633,0.635,0.54,0.612,0.625,0.631
COc1nc(-c2ccc3c(c2)OCO3)n(-c2ccc(NC(=O)CSc3ccccc3)cc2)n1 [SecinH3],-0.0611,-0.0455,-0.0236,0.124,-0.143,-0.0966,-0.134,-0.195,-0.242,-0.224,-0.27,-0.428,-0.311,-0.358,-0.334,-0.394,-0.0793,-0.0496,-0.0101,0.122,-0.197,-0.087,-0.0724,-0.0297,0.275,0.448,0.482,0.494,0.323,0.424,0.437,0.419
O=C(c1ccc(OCCN2CCCCC2)cc1)c1c(-c2ccc(O)cc2)sc2cc(O)ccc12 [Evista (Raloxifene Hydrochloride)],0.0697,0.04,-0.0859,-0.131,-0.0629,-0.0257,-0.102,-0.132,0.0573,-0.0405,-0.151,-0.472,-0.0542,-0.0819,-0.167,-0.432,-0.0103,0.0219,0.0239,0.0818,-0.103,0.0136,-0.0473,-0.104,0.368,0.48,0.511,0.525,0.425,0.482,0.477,0.447
O=C(O)C1(C(=O)O)CCC1.[NH2-].[NH2-].[Pt+2] [Carboplatin],0.0266,-0.0103,-0.0119,-0.000763,-0.0124,-0.0343,-0.0455,0.00969,-0.0898,-0.143,-0.162,-0.249,-0.121,-0.164,-0.182,-0.229,-0.0315,0.0327,0.0748,0.141,0.0161,0.0456,0.0793,0.221,0.458,0.519,0.538,0.54,0.528,0.554,0.565,0.569
